# Screening data from PubChem.
# PABP1 MLLE inh – blocks PAM2 peptide binding to the PABP1 MLLE domain; P11940; GST-MLLE / FITC-PAM2 fluorescence polarization; inhibition, % at 20 µM; actives 0.36% (n = 360,000); AID 588489; in the data active = inhibition above about 35%, passing the limit was not always enough;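 also: plate controls were DMSO wells with GST-MLLE for no effect and wells lacking GST-MLLE protein for full effect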
# eIF4H inh – inhibitors of RNA binding by human eIF4H | inhibition, % at 35 µM | actives 0.94% (n = 290,000) | eIF4H fluorescence polarization binding assay | Q15056;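 also: calls also rest on retests at 20 µM and on dose response follow-up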
# PERK inhibitor – inhibitors of human PERK kinase; Q9NZJ5; CHO PERK-DD fusion, SEAP luminescence translation reporter; inhibition, % at 5.6 µM; actives 0.17% (n = 220,000); AID 1416;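 active = inhibition above the mean inhibition of all tested compounds plus 3 SD, set separately per screening campaign, cut at about 2.9% in these data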;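 also: PERK kinase domain activated by AP20187 dimerizer at 100 nM; 0% = DMSO with dimerizer and 100% = rapamycin at 8.4 µM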
# eIF4E 4G PPI – blocks eIF4E binding to eIF4G | P63073+Q04637 | TR-FRET eIF4E-eIF4GI(517-606) binding, 2 h | inhibition, % at 21.7 µM | actives 0.37% (n = 220,000) | AID 782;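 active = inhibition above about 30%, limit read from the data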;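 also: 0% = full FRET control wells and 100% = background wells lacking eIF4GI fragment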
# PABP polyA inh – blocks human PABP binding to poly(A) RNA. P11940. fluorescence polarization. inhibition, % at 35 µM. actives 1% (n = 290,000). AID 2014;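 also: calls also rest on retests at 20 µM and on dose response follow-up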
# Active calls of the source: *; ? = inconclusive; nt = not tested or not shown; + = active, no number. Shown are actives, neighbours in structure and some others; about 1.6% of the full set was active somewhere. Unless noted, no rule for the calls is given here.
SMILES,PABP1 MLLE inh,eIF4H inh,PERK inhibitor,eIF4E 4G PPI,PABP polyA inh
CCCn1c(/C=C/c2ccco2)nc2ccccc21,-62,65,-1,1,7
Cc1ccc(NC(=O)CN2C(=O)N/C(=C\c3cccn3-c3cccc(C(=O)O)c3)C2=O)cc1,2,99*,2,24,1.5*
O=C(CN1CCOCC1)NN=C(c1ccccc1)c1ccccc1,8,2,0,1,-3
O=c1c2ccccc2nc2n1CCC2,8,-12,2,94*,-9
CCCCc1ccc(-c2csc(/C(C#N)=C/c3ccc(C)o3)n2)cc1,-58,26,0,9,11
O=C(N/N=C/c1ccco1)c1cc(-c2cccs2)[nH]n1,-3,60*,-1,10,+
COc1ccc(-c2ccc(/C=N/N3C(=O)C4C5C=CC(C6CC56)C4C3=O)o2)c([N+](=O)[O-])c1 (stereo unspecified),19,64*,0,-3,9.5*
CC(=O)N=c1c(C#N)cc2c(=O)n3cccc(C)c3nc2n1Cc1ccco1,19,72*,0,8,50*
CCC(CC)COC(=O)C(C#N)c1nc2ccccc2nc1N1CCN(CC)CC1 (stereo unspecified),-7,81*,-1,-4,53*
N#CCCN(C(=S)NC(=O)c1ccco1)c1ccccc1F,47*,1,0,-1,-1
O=C(N/N=C/c1cn(Cc2ccccc2)c2ccccc12)c1cc(O)cc(O)c1,-5,62*,nt,nt,26
O=C(Nc1ncccc1Cl)c1ccccc1F,-4,5,1,-1,0
Cc1cc(NC(=S)N(CCN2CCCCC2)Cc2ccco2)ccc1Cl,-62,1,-1,0,12
Oc1ccccc1-c1cc(C(F)(F)C(F)F)[nH]n1,-17,0,0,-1,-6
S=c1[nH]nc(-c2cc(-c3ccco3)[nH]n2)n1-c1cccc2ccccc12,1,?,1,3,?
CCSc1nnc(-c2ccccc2NC(=O)CC)c(=O)[nH]1,-8,-14,1,1,13
CSC1=NCCN1C(=O)C(C)Oc1ccccc1 (stereo unspecified),4,-10,2,3,2
CCN(c1cccc(C)c1)S(=O)(=O)c1ccc(-c2cc(C)no2)s1,-4,88*,nt,nt,34
NNc1nc2sc3c(c2c(=O)n1Cc1ccccc1)CCC3,-54,64*,-2,8,15*
CC(C(=O)Nc1ccccn1)N1C(=O)C2C3C=CC(C3)C2C1=O (stereo unspecified),-1,0,-1,1,2
COCCn1c(SCC(=O)Nc2ccc3c(c2)OCCO3)nnc1C(C)C,1,-11,nt,nt,-10
Cc1ccc(-c2c(C#N)c(N)nc3c2CCCCCC3)o1,24,4,0,2,10
Cn1cc([N+](=O)[O-])c(C(=O)NCc2ccco2)n1,11,-15,3.8*,3,0
C=CCn1c(-c2ccco2)n[nH]c1=S,-23,0,0,67*,15
O=C(CN1CCN(c2ccc(F)cc2)CC1)Nc1ccccc1Br,12,2,nt,nt,-4
CSc1nc2c(=S)[nH]c(=S)[nH]c2s1,39*,nt,nt,nt,nt
Cc1ccc(OCCSc2nnc(NC(=O)c3ccco3)s2)cc1,-2,-9,1,2,-10
Cc1onc(-c2c(Cl)cccc2Cl)c1C(=O)ONC(=O)c1cc(C(F)(F)F)cc(C(F)(F)F)c1,-5,0,3.0*,2,-4
CCCN(CC(=O)Nc1cc(C)on1)CC(=O)Nc1ccccc1C,-2,nt,nt,nt,nt
O=C(O)[C@@H](c1ccccc1)N1Cc2ccccc2C1=O,-10,2,0,90*,7
